Data as given in PubChem BioAssay (NCATS).
Records with an inconclusive call do not appear. Activity calls are given as the source filed them. Unless noted, calls come from the whole dose curve; as a rule, active = well fitted curve in the direction sought with a large enough effect; inconclusive = small, poorly fitted or top-dose-only effect, or another doubt; inactive = no such curve, though single readings can be large; an effect the other way counts as inactive or inconclusive.

How the values were obtained:
[1] = Cell Viability - Jurkat (AID 426;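 active = dose-dependent loss of cell ATP signal giving a full or clear fitted curve, ranked by lower potency value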; note: potency is the fitted concentration of half-maximal effect); conditions: qHTS
Summary of the method: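 Seed 5000 Jurkat E6-1 cells/well; add compound; incubate 40 hr at 37 °C; add CellTiter-Glo; wait 20 min at room temperature; read luminescence. Fit concentration-response with Hill equation for AC50.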

[2] = Cell Viability - Hek293 (AID 427;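 active = compounds whose dose-response curve shows a full or clear partial loss of cell viability, called from curve shape rather than a numeric limit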;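 note: potency is the fitted concentration of half-maximal effect; cells exposed to compound for 40 hours at 37 °C before reading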); conditions: qHTS
Summary of the method: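 Luminescent ATP read-out (CellTiter-Glo, 20 min RT) after 40 hr compound exposure at 37 °C in complete medium. Signal normalized to DMSO (basal) and 100 uM tamoxifen (100% inhibition); concentration-response fitted with the standard Hill equation to give AC50.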

[3] = Cell Viability - HepG2 (AID 433; calls by dose curve;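 note: potency is the fitted concentration of half-maximal effect; potency for ATP loss meaning cytotoxicity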); conditions: qHTS
Summary of the method: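 HepG2 cells, 1500 per well, treated 40 hr at 37 °C in complete medium; viability from intracellular ATP by CellTiter-Glo luminescence. Normalized to DMSO and 100 uM tamoxifen; AC50 from Hill fit of qHTS concentration-response.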

[4] = Cell Viability - MRC5 (AID 434; calls by dose curve;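 note: potency is the fitted concentration of half-maximal effect; potency reflects cytotoxicity seen as loss of intracellular ATP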); conditions: MRC5 lung fibroblast viability, qHTS
Summary of the method: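 qHTS cytotoxicity in human lung fibroblast MRC5 cells; 40 hr treatment, 37 °C; cellular ATP by luciferase luminescence; DMSO = 0%, 100 uM tamoxifen = 100% inhibition; Hill-fit AC50.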

[5] = Cell Viability - SK-N-SH (AID 435; calls by dose curve;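 note: potency is the fitted concentration of half-maximal effect; compound exposure lasted 40 h at 37 °C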); conditions: SK-N-SH neuroblastoma cell viability qHTS
Summary of the method: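 SK-N-SH neuroblastoma cells (1500/well) treated 40 h at 37 °C in complete medium; viability read as cellular ATP by CellTiter-Glo luminescence. Normalized to DMSO and 100 uM tamoxifen; AC50 from Hill fits of qHTS concentration-response.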

[6] = target: Mitogen-activated protein kinase 10 (Mus musculus) (UniProt Q61831); test: JNK3 AlphaScreen Assay (AID 530; active = well fitted curve in either direction with a large enough effect, not every such curve was filed as active;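 note: kinase came from lysate of stimulated human HepG2 cells; signal reports phosphorylation of biotinylated GST-cJun 1-79 at Ser73 with 10 µM ATP; % is set by controls: 0 for no effect and ±100 for the full control effect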)
Summary of the method: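 Room-temperature AlphaScreen kinase assay; pre-activated HepG2 lysate as JNK3 source, biotin-GST-cJun(1-79) substrate, 10 uM ATP, compound 15 min preincubation.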

[7] = Cell Viability - N2a (AID 540); conditions: N2a mouse neuroblastoma cell viability; at 92.2 µM (top of the series);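 note: plate controls were DMSO alone for no effect and tamoxifen control for full effect; nearly all actives have a fitted effect of over 45% in size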
Summary of the method: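 First, 1500 N2a cells per well incubate 5 hr at 37 °C; next, compounds are added and incubated 40 hr at 37 °C; finally CellTiter-Glo is added and luminescence read after 20 min, with AC50 derived by Hill modeling.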

[8] = Cell Viability - HUV-EC-C (AID 542); note: % is set by controls: 0 for no effect and ±100 for the full control effect; nearly all actives have a fitted effect of over 35% in size
Summary of the method: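 Decrease in cellular ATP, quantified by luciferase luminescence, reflects toxicity in normal human vascular endothelial HUV-EC-C cells given compound for 40 hr in complete culture medium. Values are AC50s from concentration-response curves.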

[9] = Cell Viability - H-4-II-E (AID 543); note: % is set by controls: 0 for no effect and ±100 for the full control effect; nearly all actives have a fitted effect of over 35% in size
Summary of the method: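 Here, cytotoxicity is measured in the rat hepatoma line H-4-II-E as loss of intracellular ATP after 40 hr compound treatment, detected by luciferase luminescence.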

[10] = Cell Viability - SH-SY5Y (AID 544); conditions: SH-SY5Y neuroblastoma cell viability; viability change, negative = cytotoxic: at 92.2 µM (top of the series); note: nearly all actives have a fitted effect of over 55% in size
Summary of the method: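 Cytotoxicity is scored as a concentration-dependent fall in intracellular ATP in human SH-SY5Y cells treated 40 hr in complete culture medium. Potency is expressed as AC50 from a Hill equation fit.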

[11] = Cell Viability - Renal Proximal Tubule (AID 545); conditions: renal proximal tubule cells viability; at 91.7 µM (top of the series), primary cells of rat origin unless noted; note: nearly all actives have a fitted effect of over 40% in size
Summary of the method: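 Rat renal proximal tubule primary cells, 1000/well, exposed to compounds for 40 hr at 37 °C in complete medium; cellular ATP read by CellTiter-Glo luminescence. AC50 from concentration-response fitted with standard Hill equation.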

[12] = Cell Viability - Mesenchymal (AID 546);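 note: cells exposed to compound for 40 hours before reading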
Summary of the method: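 AC50 values reflect the drop in intracellular ATP in a human kidney mesenchymal line derived from normal glomeruli. Treatment lasts 40 hr at 37 °C in complete medium, and the signal comes from CellTiter-Glo luminescence.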

[13] = Cellular Toxicity (caspase-3) HepG2 (AID 654);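 note: cells exposed to compound for 16 hours before reading; 0% = DMSO alone and 100% = caspase signal from 100 µM tamoxifen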
Summary of the method: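 qHTS, HepG2, 1500 cells/well, complete medium; cpd 16 h 37 °C; Caspase-Glo 3/7, 20 min RT; lum. Norm: DMSO vs 100 uM tamoxifen; AC50 Hill fit.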

[14] = Cellular Toxicity (caspase-3) Jurkat (AID 655); conditions: Jurkat caspase-3 activation, luminescence, DMSO = 0%, tamoxifen = 100%; at 92.2 µM (top of the series);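 note: cells exposed to compound for 16 h at 37 °C before reading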
Summary of the method: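 Jurkat cells (5000/well) in complete medium exposed 16 h at 37 C; caspase-3/7 activity read by Caspase-Glo luminescence after 20 min at room temperature. Normalized to DMSO and 100 uM tamoxifen; AC50 from Hill fits.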

[15] = Cellular Toxicity (caspase-3) HUV-EC-C (AID 656)
Summary of the method: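 HUV-EC-C cells (1000/well) in complete medium, compound-treated 16 h at 37 °C; caspase-3/7 activity read by Caspase-Glo 3/7 luminescence. Normalized to DMSO (basal) and 100 uM tamoxifen (100%); AC50 from Hill-equation concentration-response fits.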

[16] = Cellular Toxicity (caspase-3) SHSY5Y (AID 657)
Summary of the method: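 SH-SY5Y human neuroblastoma cells, 1500/well, exposed to compound for 16 hours at 37 °C in complete medium. Caspase-3/7 activity read by Caspase-Glo luminescence after 1 hr at room temperature, normalized to DMSO and 10 uM staurosporine; AC50 from Hill fit.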

[17] = Cellular Toxicity (caspase-3) BJ (AID 658)
Summary of the method: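 Readout: Caspase-Glo 3/7 luminescence increase in BJ cells after 16 hr treatment at 37 °C. Staurosporine and tamoxifen served as positive controls; AC50 values came from Hill modelling of data normalized to DMSO and 10 uM staurosporine.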

[18] = Cellular Toxicity (caspase-3) MRC-5 (AID 659)
Summary of the method: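 Concentration-dependent caspase 3/7 activation is measured in human normal lung fibroblasts (MRC-5) following 16-hour treatment. AC50 values come from standard Hill-equation modeling of luminescence normalized to DMSO and 10 uM staurosporine.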

[19] = Cellular Toxicity (caspase-3) Mesangial (AID 660);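 note: cells exposed to compound for 16 h before the caspase read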
Summary of the method: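 Concentration-response qHTS: compound-induced rise in caspase 3/7 luminescence in human mesangial cells after 16 h, normalized to DMSO and 100 uM tamoxifen controls.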

[20] = Cellular Toxicity (caspase-3) SK-N-SH (AID 661)
Summary of the method: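 Caspase 3/7 activation is measured as a luminescence increase from aminoluciferin released by substrate cleavage in SK-N-SH cells after 16 hr compound treatment; values are AC50 from concentration-response curves.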

[21] = Cellular Toxicity (caspase-3) H-4-II-E (AID 663);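 note: cells exposed to compound for 16 hr before readout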
Summary of the method: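 Apoptosis induction is scored as increased luminescence from caspase 3/7 substrate cleavage in rat hepatoma H-4-II-E cells exposed to compound for 16 hr. Activity is scaled between DMSO and 100 uM tamoxifen.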

[22] = Cellular Toxicity (caspase-3) Hek293 (AID 664);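 note: cells exposed to compound for 16 h at 37 °C before readout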
Summary of the method: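 Activation of caspase-3/7 is measured as increased luminescence from cleaved peptide-aminoluciferin substrate in HEK293 cells treated 16 hours at 37 °C. AC50 values come from Hill-equation fits of concentration-response data.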

[23] = Cellular Toxicity (caspase-3) N2a (AID 665); conditions: N2a cells, luminescence, normalized: DMSO 0%, 10 µM staurosporine 100%; at 92.2 µM (top of the series);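 note: compound exposure lasted 16 h at 37 °C before readout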
Summary of the method: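 Plated mouse neuroblastoma N2a cells received titrated compounds for 16 h in complete medium. Caspase activity was then detected with a peptide-aminoluciferin luminescent reagent.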

COC1=CC(=O)OC(CCc2ccccc2)C1 (stereo not drawn)
inactive: Potency [1] > 92 µM | Potency [2] > 92 µM | Potency [3] > 92 µM | Potency [4] > 92 µM | Potency [5] > 92 µM | outcome [6] | activity change, negative = cytotoxicity [7] -9.01% | Potency [8] | Potency [9] | Potency [10] | activity change, negative = cytotoxicity [11] -1.23% | outcome [12] | outcome [13] | caspase-3 activation [14] 0.972% | outcome [15] | outcome [16] | outcome [17] | outcome [18] | outcome [19] | outcome [20] | outcome [21] | outcome [22] | caspase-3 activation [23] -5.42%
